Screens: PubChem BioAssay, National Center for Advancing Translational Sciences (NCATS)
MCF10A rereplic – induces DNA re-replication in MCF 10a normal breast cells; MCF 10A DNA re-replication, Hoechst nuclear intensity, 48 h; Potency, µM (doses to about 46.1 µM), inactives show at the top dose activity, positive = re-replication, usual class: activators; hit rate 2.9% among 350,000; AID 624296; also: % of control where 0% means no effect; nearly all actives have a fitted effect of over 50% in size
PINK1 modulator – PINK1 expression modulation. PINK1 immunofluorescence, high-content cytometry, 24 h. Potency, µM (titrated, usually from 76.6 µM), for inactives: top-dose activation (PINK1 increase), actives largely listed as activators. hit rate 0.2% among 410,000. AID 624263; active = well fitted activation curve with a large enough effect; inconclusive = small, poorly fitted or top-dose-only effect; cell line not stated here; also: % of control where 0% means no effect; nearly all actives have a fitted effect of over 65% in size
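Measures PINK1 amount and localization on or inside mitochondria by immunofluorescence. Stable cells get compounds at 5 concentrations for 24 hours before fixation and staining; CCCP controls included.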
SW480 rerep – induces DNA re-replication in SW480 colon adenocarcinoma cells; SW480 DNA re-replication, Hoechst DNA content imaging, 48 h; Potency, µM (titrated, usually from 46.1 µM), for inactives: at the top dose re-replication activation, most hits filed as activators; hit rate 1.8% among 340,000; also: % of control where 0% means no effect; nearly all actives have a fitted effect of over 55% in size
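First, 250 cells per well were seeded. Next, compound or vehicle (23 nL) was pinned in, plates sat 48 hr at 37 C. Finally Hoechst was added for 40 min before fluorescence scanning.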
KB-V1 cytotox – KB-V1 MDR subline cytotoxicity | KB-V1 MDR cells viability, CellTiter-Glo, 72 h | Potency, µM (series often up to 46.1 µM), hits mostly cytotoxic | hit rate 3.4% among 400,000 | AID 1347076; also: % is scaled to controls: 0 for no effect and ±100 for the full control effect; nearly all actives have a fitted effect of over 60% in size
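Cells of the MDR subline KB-V1 are plated, dosed with compound at multiple concentrations, and incubated 72 h at 37 degrees C; CellTiter-Glo is then added and luminescence read after 10 min.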
KB-3-1 cytotox – kills parental KB-3-1 adenocarcinoma cells | KB-3-1 viability, CellTiter-Glo ATP luminescence, 72 h | hit rate 1.4% among 400,000 | Potency, µM (top dose mostly 46.1 µM), most hits filed as cytotoxic; also: % is scaled to controls: 0 for no effect and ±100 for the full control effect; nearly all actives have a fitted effect of over 60% in size
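KB-3-1 parental drug-naive adenocarcinoma cells in DMEM/10% FBS, incubated 72 h at 37 C with pin-transferred compounds across a concentration series. Viability by CellTiter-Glo luminescence; concentration-response curves fitted after normalization.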
Numbers without * were called inactive; ! = not confirmed by another sample; [ ] = remark or other dose. In the library only some 6.7% were active in any assay of this set; here they are far more common. Unless noted, calls follow the shape of the dose curve; as a rule, active = well fitted curve in the direction sought with a large enough effect; inconclusive = small, poorly fitted or top-dose-only effect, or another doubt; inactive = no such curve, though single readings can be large; an effect the other way counts as inactive or inconclusive. Potency is read from the fitted curve at half-maximal effect.

`Cc1ccccc1-c1cc(-c2ccccc2O)n[nH]1` gave MCF10A rereplic inconclusive, PINK1 modulator 0%, SW480 rerep inconclusive, KB-V1 cytotox 18µM* and KB-3-1 cytotox inconclusive.
`CC1=CC(C)=Nc2ccccc2N1` gave MCF10A rereplic 21µM*, SW480 rerep -10%, KB-V1 cytotox inactive and KB-3-1 cytotox inactive.
COC(=O)[C@@]12C[C@@H](CC(=O)NCCc3ccccc3OC)C(=O)N(Cc3ccco3)C1=CCC(C)(C)C2 was read as KB-V1 cytotox 15µM* and KB-3-1 cytotox inactive.
Screening COc1ccc(C2=NN(C(=O)CN3CCCCC3)C(c3ccc(C)cc3)C2)cc1 (configuration not stated) returned MCF10A rereplic -3%, PINK1 modulator 6%, SW480 rerep -10%, KB-V1 cytotox inconclusive and KB-3-1 cytotox inactive.
COc1cc2c(cc1OC)C(c1ccc(Br)cc1)CC(=O)N2 (configuration not stated) was read as MCF10A rereplic 0.65µM*, PINK1 modulator 4%, SW480 rerep inconclusive, KB-V1 cytotox inactive and KB-3-1 cytotox inactive.
Cc1ccc(-c2c(C(=O)NCc3ccc(F)cc3)oc(=O)c3ccccc23)cc1 was read as MCF10A rereplic 9%, PINK1 modulator 4%, SW480 rerep 0%, KB-V1 cytotox 16µM*! and KB-3-1 cytotox inactive.
For CN(C)S(=O)(=O)c1ccc(SCC(=O)N2CC(=O)Nc3ccccc32)nc1 the results were MCF10A rereplic -1%, PINK1 modulator 0%, SW480 rerep -1%, KB-V1 cytotox inactive and KB-3-1 cytotox inactive.
Screening O=C(Nc1ccc(OC(F)F)c(Cl)c1)c1cccc(OC(F)F)c1 returned MCF10A rereplic 73%, PINK1 modulator 8%[38.3 µM], SW480 rerep 19%, KB-V1 cytotox 18µM* and KB-3-1 cytotox inconclusive.
Screening COC(=O)C1=C(N)N(c2ccccc2F)C2=C(C(=O)CC(C)(C)C2)C1c1ccc(OC)c(OC)c1 (configuration not stated) returned MCF10A rereplic 5%, PINK1 modulator -1%, SW480 rerep inconclusive, KB-V1 cytotox 4.6µM* and KB-3-1 cytotox inconclusive.
For O=C(NC1CCCC1)C(c1ccccn1)N(Cc1ccc(F)cc1)C(=O)c1csnn1 (configuration not stated) the results were MCF10A rereplic 4%, PINK1 modulator 0%, SW480 rerep -14%, KB-V1 cytotox inactive and KB-3-1 cytotox inconclusive.
Screening O=C(O)C1(c2ccccc2)CCN(S(=O)(=O)c2ccccc2)CC1 returned MCF10A rereplic 4%, PINK1 modulator 2%, SW480 rerep -3%, KB-V1 cytotox inactive and KB-3-1 cytotox inactive.
Screening Cc1cc(C)cc(-n2c(C)cc(/C=C3\C(=N)N4N=C(CC(C)C)SC4=NC3=O)c2C)c1 returned MCF10A rereplic 18µM*, PINK1 modulator 1%, SW480 rerep 2%, KB-V1 cytotox 21µM* and KB-3-1 cytotox inconclusive.
`O=c1n(CC2CO2)c(=O)n(CC2CO2)c(=O)n1CC1CO1` (configuration not stated) gave MCF10A rereplic 1.8µM*, PINK1 modulator 1%, SW480 rerep 9.2µM*, KB-V1 cytotox inactive and KB-3-1 cytotox inconclusive.
CC1(C(=O)NCc2cccc(Cl)c2)Cc2c(-c3ccccc3)ccnc2O1 (configuration not stated) was read as PINK1 modulator 2%, KB-V1 cytotox inactive and KB-3-1 cytotox inactive.
CC(=O)Nc1ccc(C2=NNC(=Nc3cccc(S(=O)(=O)N(C)C)c3)SC2)cc1 was read as MCF10A rereplic inconclusive, PINK1 modulator inconclusive, SW480 rerep -54%, KB-V1 cytotox inconclusive and KB-3-1 cytotox inactive.
COc1cc2c(NC3CCN(C)CC3)nc(N3CCCN(C)CC3)nc2cc1OCCCCCCN(C)C was read as PINK1 modulator -1%, KB-V1 cytotox inconclusive and KB-3-1 cytotox inconclusive.
`COc1ccc(CN2CCCC(n3cc(C(=O)NC4CCCC4)nn3)C2)c(O)c1` (configuration not stated) gave PINK1 modulator 3%.
For COc1ccccc1-c1nn2c(-c3ccco3)nnc2s1 the results were MCF10A rereplic 19%, PINK1 modulator -4%[38.3 µM], SW480 rerep -9%, KB-V1 cytotox 10µM* and KB-3-1 cytotox inactive.
Screening COc1ccccc1C(=O)COC(=O)/C(=C/c1ccccc1)NC(C)=O returned MCF10A rereplic -2%, PINK1 modulator -1%, SW480 rerep -2%, KB-V1 cytotox inconclusive and KB-3-1 cytotox inactive.
